# In the supplement of paper PMC12808144:
# Values without a mark were called inactive.
# How the values were obtained:
# NHEM-hTERT = test: cell viability relative to DMSO control (fraction of DMSO control); higher = less cytotoxic, active = 0.5 or less; conditions: 1 µM; 120 h
# Outline: (§1)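 Patient-derived Mel-DCC-11, its resistant subline Mel-DCC-11-R (alone and with 8 µM of its selecting drug) and NHEM-hTERT immortalized melanocytes were exposed for 120 h to 315 approved anti-cancer drugs at 1 µM in duplicate. Luminescence was read with ATPlite 1step. Viability was normalised to vehicle controls and averaged over duplicates.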
# Mel-DCC-11-R = test: cell viability relative to DMSO control (fraction of DMSO control); higher = less cytotoxic, active = 0.8 or less; conditions: 1 µM, 120 h
# Outline: as §1
Compound,cell viability (NHEM-hTERT),cell viability (Mel-DCC-11-R; vemurafenib co-treatment 0 µM),cell viability (Mel-DCC-11-R; vemurafenib co-treatment 8 µM)
NC(=O)c1cccc2cn(-c3ccc([C@@H]4CCCNC4)cc3)nc12 [Niraparib],0.932,1.06,1.08
C=CC(=O)Nc1cccc(Nc2nc(Nc3ccc(N4CCN(C(C)=O)CC4)cc3OC)ncc2C(F)(F)F)c1 [Rociletinib],0.71,0.855,0.836
S=P(N1CC1)(N1CC1)N1CC1 [Triethylenethiophosphoramide],0.98,0.91,0.932
COc1cc(C[C@H]2C(=O)OC[C@@H]2Cc2ccc(OC)c(OC)c2)ccc1O [Arctigenin],1.21,1.01,0.855
O=C(/C=C/c1cccc(S(=O)(=O)Nc2ccccc2)c1)NO [Belinostat],0.737,0.839,0.659 (active)
CC[C@@H]1C(=O)N(C)c2cnc(Nc3ccc(C(=O)N[C@H]4CC[C@H](N5CCN(CC6CC6)CC5)CC4)cc3OC)nc2N1C(C)C [Volasertib],0.872,1,0.664 (active)
CN(C)C(=O)c1cc2cnc(Nc3ccc(N4CCNCC4)cn3)nc2n1C1CCCC1 [Ribociclib],0.989,1.25,1.21
C[C@]12CC[C@H](O)CC1=CC[C@@H]1[C@@H]2CC[C@]2(C)C(c3cccnc3)=CC[C@@H]12 [Abiraterone],0.938,1.07,1.16
Nc1nc(=O)c2c(CCc3ccc(C(=O)N[C@@H](CCC(=O)[O-])C(=O)[O-])cc3)c[nH]c2[nH]1.[Na+].[Na+] [Pemetrexed Disodium Hydrate],0.995,1.11,1.13
CC(=O)c1c(C)c2cnc(Nc3ccc(N4CCNCC4)cn3)nc2n(C2CCCC2)c1=O [Palbociclib],0.993,1.76,1.15
COc1cc(N2CCC(N3CCN(C)CC3)CC2)ccc1Nc1ncc(Cl)c(Nc2ccccc2P(C)(C)=O)n1 [Brigatinib],0.91,1.08,0.867
CC1=C(/C=C/C(C)=C/C=C/C(C)=C\C(=O)O)C(C)(C)CCC1 [Isotretinoin],1.04,0.938,1.3
